Experimental data reported in PubChem BioAssay (NCI).
Compounds without any hit were thinned out: in the full panel of roughly 83,000, 20% have a hit.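 Growth was measured after 48 h exposure to one concentration of compound in 96-well plates. Values under 10 count as active.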 A number with no mark means an inactive call. Activity calls are given as the source filed them.

Legend:
Experiment in all cases: NCI-60 one-dose screen, 48 h (100 = growth as untreated, 0 = no growth, -100 = all killed)
Settings in all cases: 10 µM unless noted
[1] = test system: DU-145 prostate
[2] = test system: K-562 leukemia
[3] = test system: MALME-3M melanoma
[4] = test system: MDA-MB-231 breast
[5] = test system: RXF 393 renal
[6] = test system: SF-268 CNS
[7] = test system: SF-295 CNS
[8] = test system: SF-539 CNS
[9] = test system: UACC-257 melanoma
[10] = test system: M14 melanoma

| Compound | growth [1] | growth [2] | growth [3] | growth [4] | growth [5] | growth [6] | growth [7] | growth [8] | growth [9] | growth [10] |
| --- | --- | --- | --- | --- | --- | --- | --- | --- | --- | --- |
| Cc1cc(Nc2cccc(C(F)(F)F)c2)n2c(nc3ccccc32)c1C#N | 53.9% | 22.1% | 60.6% | 54.2% | 61.3% | 51.3% | 53.9% | 40.9% | 11.9% | 54.4% |
| Nc1ccccc1NC(=O)c1ccc(CN2CCC/C(=C\c3cccc(Cl)c3)C2=O)cc1 | 8.37% (active) | 4.21% (active) | 63.7% | -2.78% (active) | 20.6% | 3.92% (active) | 25.5% | 5.47% (active) | 37.7% | 24% |
| Cc1cc(C)n(Nc2nc3ccccc3[nH]c2=O)c(=O)c1C#N | 101% | 94.3% | 91.7% | 80.6% | 97.9% | 92.9% | 95.6% | 87.2% | 97.6% | 98.8% |
| COc1ccc(/C=C/C(=O)c2ccc(OC)c(OC)c2)cc1O | 21% | 14.7% | 90.9% | 73% | 72.1% | 80.7% | 104% | 79.8% | 96.6% | 97.7% |
| COc1ccc(/C(C)=N/NC(=O)CSc2nc3ccccc3c(=O)n2Cc2ccc(S(N)(=O)=O)cc2)c(OC)c1 | 108% | 94.9% | 102% | 96.2% | 102% | 91.8% | 98.7% | 100% | 107% | 104% |
| O=S(=O)(c1ccc(N/N=C\c2ccccc2)cc1)c1ccc(N/N=C/c2ccccc2)cc1 | 69% | 79.9% | 55.4% | 49.4% | 72.8% | 75.1% | 58.2% | 65.9% | 80.5% | 76.7% |
| CCCN=C(N)c1ccc(NC(=O)c2ccc(C(=O)Nc3ccc(C(N)=NCCC)cc3)cc2)cc1 | 107% | 91% | 88.1% | 96.6% | 96.5% | 95.8% | 90.3% | 92.8% | 101% | 98.4% |
| N#Cc1c(NC(=O)c2cccc(Br)c2)sc2c1CCCC2 | 89.7% | 22.5% | 62.4% | 82.2% | 96.8% | 97.6% | 80.8% | 86.6% | 83.4% | 72.2% |
| Cc1ccc(O)c(C(=O)O)c1 | 114% | 98.2% | 128% | 114% | 121% | 104% | 114% | 116% | 108% | 116% |
| COc1ccc(Nc2nc(N)nc3c2CCc2occc2-3)cc1 | 102% | 92.4% | 110% | 99.5% | 114% | 100% | 86.2% | 96.8% | 108% | 93.6% |
| [O-][n+]1ccccc1CCN(O)CCc1cccc[n+]1[O-] | 111% | 106% | 99.5% | 97.8% | 113% | 101% | 103% | 87% | 106% | 94.5% |
| Cc1ccc(C(=O)Nc2ccccc2C(=O)N/N=C(\c2ccccc2)c2ccccn2)cc1 | 22.7% | 19.9% | 37.9% | 34.4% | 40.4% | 20.2% | 23% | 8.97% (active) | 8.34% (active) | -38.9% (active) |
| COc1cc2nc(-c3ccc(C(F)(F)F)cc3)cc(OCCN3CCCC3)c2cc1OC | 84.1% | 47.4% | 85.8% | 74.6% | 65.4% | 81% | 83% | 81.1% | 68.9% | 4.5% (active) |
| CCOc1ccc(/C=N/Nc2cc(C)nc3ccc(Cl)cc23)cc1 | 44.4% | -38.7% (active) | -38.9% (active) | 43% | 0.829% (active) | 75.2% | -64.6% (active) | 83.6% | 69.5% | -39.6% (active) |
| c1ccc2c(-c3c4ccsc4cc4[nH]c5ccccc5c34)c[nH]c2c1 | 66.3% | 16% | 46.7% | 55% | 32.2% | 40.7% | 26.7% | 17.9% | 66.9% | 8.79% (active) |
| CC(C)C1C2=C(NCCN1C(=O)Cc1ccccc1)C(C)(C)N(Cc1ccccc1)C2=O (stereo not given) | 104% | 96.5% | 98.3% | 98.2% | 98.3% | 102% | 99.5% | 107% | 96.7% | 103% |
| CCCCCCCCCCCC(=O)C(CCCCCCCCCC)C(=O)Nc1ccccc1 (stereo not given) | 104% | 104% | 105% | 91.2% | 116% | 104% | 102% | 98.2% | 92.9% | 103% |
| COC(=O)C1NC(=S)N(c2ccc(Cl)cc2)C1/C=C/c1ccccc1 (stereo not given) | 100% | 106% | 103% | 95% | 110% | 101% | 91% | 94.6% | 99.3% | 87.1% |
| CCCC/C(=N\N=C(N)N)c1ccc(F)cc1 | 44.1% | 10.4% | 40.6% | 59.3% | -5.71% (active) | 45.2% | 18.4% | 11.7% | 44.1% | 13.7% |
| [2H]C1([2H])NC([2H])([2H])C([2H])([2H])N(c2ccc(Nc3ncc4cc(C(=O)N(C)C)n(C5CCCC5)c4n3)nc2)C1([2H])[2H] | 99.7% | 64.6% | 58.4% | 64.9% | 82.4% | 77.4% | 72.7% | 86.5% | 61.1% | 75.2% |
| O=C(CSc1nc2sc3c(c2c(=O)n1Cc1ccccc1)CCCC3)N1CCN(c2ccccc2)CC1 | 103% | 99.4% | 109% | 101% | 105% | 93.9% | 101% | 103% | 85.7% | 97.2% |
| Clc1ccc2c(c1)c(-c1ccccc1)nc1nncn12 | 112% | 119% | 113% | 119% | 135% | 95.6% | 101% | 95.1% | 115% | 110% |
| C=C1C(=O)O[C@H]2[C@H]1CC/C(COC(=O)/C=C/c1c[nH]c3ccccc13)=C\CC[C@@]1(C)O[C@@H]21 | -73.5% (active) | -3.41% (active) | -83.5% (active) | -78.4% (active) | -94.3% (active) | -72.8% (active) | 21.8% | -95.5% (active) | -90.4% (active) | -76.9% (active) |
| CC(C)(C#N)N1CCN(c2ccccc2Cl)CC1 | 105% | 96.4% | 91.2% | 110% | 118% | 101% | 97.2% | 96.8% | 92.1% | 99.2% |
| c1ccc(-c2nn(-c3ccccc3)[n+](-c3ccccc3-c3ccccc3)n2)cc1 | 22.8% | 5.29% (active) | -31.7% (active) | 35.5% | 10.1% | 22% | 3.4% (active) | 22.9% | 9.82% (active) | 23.2% |
